Cycloheximide cs: counter-screen hit for Shiga toxin inhibitors, cycloheximide; cell reporter, cycloheximide protein synthesis inhibition counterscreen; max response, %; 300,000 tested, 12% active; AID 2314; in the data active means max response mostly above about 13%, no sharp cut-off; inactive means mostly below about 14%; further: read at 38.3 µM for the half of the compounds with a filed dose
AmpC detergent: AmpC beta-lactamase inhibition with detergent present; P00811; AmpC hydrolysis of nitrocefin, absorbance 480 nm, 0.01% Triton; Potency, µM (series often up to 114 µM), usual class: inhibitors; 370,000 tested, 0.041% active; AID 485294; further: nearly all actives have a fitted effect of over 25% in size
Target sequence (P00811 whole entry, looked up): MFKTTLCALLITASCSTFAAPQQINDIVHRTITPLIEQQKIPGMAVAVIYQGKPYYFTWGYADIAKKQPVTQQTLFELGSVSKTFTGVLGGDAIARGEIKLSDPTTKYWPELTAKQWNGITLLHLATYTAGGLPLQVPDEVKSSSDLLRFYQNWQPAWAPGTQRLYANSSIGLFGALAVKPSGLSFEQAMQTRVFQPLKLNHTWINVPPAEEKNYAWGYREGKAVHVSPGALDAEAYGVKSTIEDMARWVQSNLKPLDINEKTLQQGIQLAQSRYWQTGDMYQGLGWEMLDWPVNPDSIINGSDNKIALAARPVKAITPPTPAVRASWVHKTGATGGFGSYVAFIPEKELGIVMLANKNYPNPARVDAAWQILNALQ
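AmpC (5.3 nM in the dispensed reagent) in 20 mM phosphate pH 7.0 with 0.01% (detergent screen) or 0.0001% Triton X-100 was preincubated with compounds for 15 min at room temperature. Nitrocefin was then added from an 800 uM solution, and hydrolysis was followed at 480 nm.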
Shiga toxin inh: Shiga toxin inhibition. Vero cells, Shiga toxin protein synthesis inhibition reporter. inhibition, % at 38.7 µM. 290,000 tested, 9.2% active. AID 2315; in the data active means inhibition mostly above about 28%, no sharp cut-off; inactive means mostly below about 43%
NS1 function inh: blocks influenza NS1 protein function. Potency, µM (series often up to 46.1 µM). 270,000 tested, 0.4% active; calls by dose curve; further: actives are rising curves; nearly all actives have a fitted effect of over 50% in size
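Recovery from NS1-induced slow growth read by OD600 in budding yeast switched to galactose assay medium (pH 6.0, -URA) at 1:100 dilution. Compound 23 nl per well; the matching strain lacking NS1 serves as control.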
AmpC inh no detg: AmpC beta-lactamase inhibition without detergent; 330,000 tested, 0.52% active; Potency, µM (doses to about 57.1 µM), most hits filed as inhibitors; P00811; AID 485341; AmpC nitrocefin hydrolysis, absorbance 480 nm, 0.0001% Triton; further: nearly all actives have a fitted effect of over 20% in size
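AmpC (5.3 nM in the dispensed reagent) in 20 mM phosphate pH 7.0 with 0.01% (detergent screen) or 0.0001% Triton X-100 was preincubated with compounds for 15 min at room temperature. Nitrocefin was then added from an 800 uM solution, and hydrolysis was followed at 480 nm.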
Numbers stand for hits; 0 = inactive; ? = inconclusive; - = no result shown; + = active, no number; [ ] = remark or other dose. This excerpt belongs to a sample that is enriched for hits. Unless noted, the call rests on the fitted dose curve; in most records, active means well fitted curve in the direction sought with a large enough effect; inconclusive means small, poorly fitted or top-dose-only effect, or another doubt; inactive means no such curve, though single readings can be large; an effect the other way counts as inactive or inconclusive.

SMILES	Cycloheximide cs	AmpC detergent	Shiga toxin inh	NS1 function inh	AmpC inh no detg
O=C(NNc1nc2ccccc2s1)C1CC1	0	0	0	0	0
Cc1c(-c2cc(Br)ccc2O)nc2cc3c(cc2c1C)OCO3	38	?	47	0	0
O=C(NCCCN1CCC(Cc2ccccc2)CC1)C1CCN(S(=O)(=O)N2CCC3(CC2)OCCO3)CC1	35	0	0	-	0
Cc1ccc(NC(=O)CSc2nc3[nH]ncc3c(=O)[nH]2)c(C)c1	0	0	0	-	0
COc1nc(C)ccc1-c1noc(-c2cccnc2)n1	19	?	-	0	0
CCOc1ccc(N/C(C)=C/C(=O)c2ccc3c(c2)OCCO3)cc1	56	0	60	0	0
O=C(Oc1ccc(OC(=O)N2CCCCC2)cc1)c1ccccc1	0	0	0	0	0
O=C(Nc1nccs1)C(=O)c1c[nH]c2ccccc12	71	0	146	0	0
O=C(CSc1ncc(-c2ccccc2)[nH]1)Nc1ccccc1F	40	0	72	-	0
Clc1cccc(Oc2ncc(CN3CCOCC3)s2)c1	20	0	0	0	0
CCc1ccc2[nH]c(=O)c(CN(Cc3ccccc3)Cc3nnnn3Cc3ccco3)cc2c1	24	0	72	0	0
CC(C)N1C/C(=C/c2cccnc2)C(=O)/C(=C/c2cccnc2)C1	21	0	0	0	0
NC(=O)C1CCN(C(=O)CSc2nc3ccccc3[nH]2)CC1	0	0	0	0	0
COc1ccc(NC(=O)CSc2nc3ccccc3nc2N2CCC(C)CC2)cc1	-	0	-	-	-
Cc1ccc(C(=O)NCCSC(C)(C)C)cc1[N+](=O)[O-]	54	0	95	0	0
CCN(CC)c1ccc(C=Nc2ccc(C)cc2C)c(O)c1	0	0	0	0	0
O=C(CCSc1ccc(F)cc1)NNC(=O)c1ccccc1Cl	-	0	-	-	0
Nc1cc([N+](=O)[O-])ccc1Nc1ccc(O)cc1	0	0	0	0	32µM
Nc1nn(-c2ccccc2)c(N)c1N=Nc1ccc2c(c1)OCO2	44	?	+	0	0
Cc1ccc(S(=O)(=O)/N=C(/NNC(=O)c2cccc(Cl)c2)c2ccccc2)cc1	33	0	99	0	0
CCC(CO)Nc1ncnc2c1cnn2-c1ccc(C)cc1 (stereo unspecified)	-	0	-	-	-
COc1ccc(CCc2nnc(CCC(=O)NCc3cnc4ccccn34)o2)cc1	0	0	0	0	0
CCOc1ccc(N/C(C)=C\C(=O)c2ccc3c(c2)OCCO3)cc1	50	0	86	0	0
COC(=O)c1ccc(-c2nc3ccccc3[nH]2)cc1	63	?	+	0	0
c1ccc(-c2nc3ccccc3[nH]2)cc1	31	?	47	0	0
SMILES	Cycloheximide cs	AmpC detergent	Shiga toxin inh	NS1 function inh	AmpC inh no detg
COc1cccc(NC(=O)Cn2cc(S(=O)(=O)N3CCCC3)c(S(=O)(=O)N3CCCC3)c2)c1	-	0	-	-	-
Nc1ccccc1Nc1ccc([N+](=O)[O-])cc1[N+](=O)[O-]	0	?	0	0	0
COc1ccc(Nc2c3ccccc3nc3ccccc23)cc1	22	0	44	0	0
CCN(CC)CCNC(=O)C(=O)NCC(c1cccnc1)N1CCN(c2ccc(F)cc2)CC1 (stereo unspecified)	-	0	-	-	-
COc1ccc(-n2nc3ccc(NC(=O)c4ccc(C#N)cc4F)cc3n2)cc1Cl	-	0	-	-	-
CN(C)c1ccc(/C=C/c2ccncc2)cc1	32.0	0	68.0	0	0
Cc1ccc(NC(=S)c2ccc(N(C)C)cc2)cc1	53	0	78	0	0
Cc1ccc(CCNC(=O)C(NS(=O)(=O)c2ccc3c(c2)oc(=O)n3C)C(C)C)cc1 (stereo unspecified)	-	0	-	-	-
Cn1c(COc2ccccc2Br)nc2ccccc21	44.4	0	55.7	0	0
COc1cc(NC(=O)c2ccc(S(=O)(=O)N(C)c3ccccc3)cc2)cc(OC)c1	-	-	-	-	0
Cc1ccc(/C=N/NC(=O)c2cc(-c3ccncc3)nc3ccccc23)o1	0	0	0	0	0
Fc1ccc(NC(=S)Nc2cccnc2)cc1	0	0	0	0	0
CCCCN(C(=O)CSc1nnc(-c2ccco2)o1)c1c(N)n(Cc2ccccc2)c(=O)[nH]c1=O	0	0	0	0	0
Cc1ccc(C(=O)NC(=S)NCC(=O)c2ccccc2)cc1	17	0	0	0	0
Cc1ccc(-n2nnc3c(sc4nc(C)c(C)cc43)c2=O)cc1Cl	-	0	-	-	-
O=C(Nc1cnccn1)Nc1cccc(Cl)c1Cl	26	0	0	-	0
COc1ccc(CCc2nnc(CCC(=O)NCc3ccc4ncccc4c3)o2)cc1	17	0	0	0	0
CCOc1ccc(C(=O)NC2CC(=O)N(c3ccc4c(c3)OCCO4)C2)cc1 (stereo unspecified)	-	0	-	-	0
CC1CN=C(Nc2ccc(F)cc2)S1 (stereo unspecified)	0	?	0	-	0[11.4 µM]
CC(=O)c1ccc(NS(=O)(=O)c2c(C)cc(C)cc2C)cc1	38	0	73	0	0
CCCN(CCC)CCCNC(=O)Cn1ncc2c3ccccc3n(Cc3ccccc3F)c2c1=O	-	0	-	-	-
C=CCN=C1S/C(=C\c2ccc(N(C)C)cc2)C(=O)N1CC=C	45	0	59	0	0
CC(=O)N1CCc2cc(CNC(=O)Nc3cc(Cl)ccc3C)ccc21	-	0	-	-	-
O=C(NC(=S)Nc1cccc(NC(=S)NC(=O)c2ccco2)n1)c1ccco1	0	0	0	0	0
CSc1nc(N)nc(SCC(=O)C(C)(C)C)c1C#N	0	?	0	0	0
SMILES	Cycloheximide cs	AmpC detergent	Shiga toxin inh	NS1 function inh	AmpC inh no detg
O=C(Nc1ccc2c(c1)OCO2)c1ccc(COc2ccc3c(c2)CCC3)o1	43	?	45	0	0
CCC(C)N1CC(O)=C(c2nc3ccccc3[nH]2)C1=N (stereo unspecified)	0	0	83.7	0	0
COc1ccc(-c2nc(CSc3nnc(C)n4c3cc3sccc34)c(C)o2)cc1	-	0	-	-	-
CCOC(=O)CSC1=NC(=O)/C(=C\c2ccc(OC(C)=O)cc2)S1	28.3	0	120.5	0	0
CCOC(=O)c1c(C)c(C(=O)Nc2ccc(N(C)C)cc2)c(C)n1CC	21.9	0	0	0	0
O=C(Oc1ccc(Oc2ccccc2)cc1)N1CCC(O)CC1	52	0	60	0	0
COc1ccc(-c2nc(NC(=O)c3[nH]c(C)c(C(C)=O)c3C)sc2C)cc1	0	0	68	-	0
Cc1cc(C)c(S(=O)(=O)Nc2ccc(C(N)=O)cc2)c(C)c1	0	0	0	0	0
COc1ccc(-c2nc(NC(=O)CSCCO)sc2C)cc1	0	0	70	-	0
COc1ccc(/C=N/n2c(C)nc3ccccc3c2=O)cc1OC	0	0	0	0	0
Cc1ccc(/C=[N+](/C)[O-])cc1	0	?	0	-	0
COc1cc(OC)c(NC(=O)N2CCc3cc(S(=O)(=O)N4CCC(C)CC4)ccc32)cc1Cl	-	0	-	-	-
O=C(Nc1ccc(Cl)cc1)Nc1cnccn1	27	0	0	0	0
CCC(=O)Nc1cc(NC(=O)CSc2ncc(-c3ccc(F)cc3)n2Cc2ccco2)ccc1C	27	?	76	0	0

Compound activity: PubChem, National Center for Advancing Translational Sciences (NCATS)
